# Among all 39,000 compounds or so, about 3,300 (8.5%) were called active. Only a selection was taken, and actives are over-represented in it overall.
# Test system: HepG2
# Assay: cytotoxicity call (relative viability < 0.9)
# Settings: 10 µM
row,SMILES,cytotoxicity call
1,NNC(=O)c1cccc(C(=O)NO)c1,inactive
2,C[C@@H]1CCCCO[C@H](CN(C)Cc2ccc3c(c2)OCO3)[C@H](C)CN([C@@H](C)CO)C(=O)c2cc(NC(=O)NC3CCCCC3)ccc2O1,active
3,C[C@H](CO)N1C[C@H](C)[C@@H](CN(C)C(=O)Nc2ccc3c(c2)OCO3)Oc2ccc(NC(=O)Nc3ccc(C(F)(F)F)cc3)cc2CC1=O,inactive
4,C[C@H]1CCCCO[C@@H](CN(C)C(=O)Nc2cccc3ccccc23)[C@@H](C)CN([C@@H](C)CO)C(=O)c2cc(NS(=O)(=O)c3ccc(F)cc3)ccc2O1,inactive
5,COc1ccccc1NC(=O)N(C)C[C@H]1Oc2ncc(C#CC(C)C)cc2C(=O)N([C@H](C)CO)C[C@H]1C,inactive
6,Cc1noc(C)c1S(=O)(=O)Nc1ccc2c(c1)C(=O)N([C@H](C)CO)C[C@@H](C)[C@H](CN(C)C)OCCCC[C@@H](C)O2,inactive
7,Cc1ccc(S(=O)(=O)Nc2ccc3c(c2)C(=O)N([C@@H](C)CO)C[C@H](C)[C@H](CN(C)Cc2ccc(C(F)(F)F)cc2)OCCCC[C@H](C)O3)cc1,inactive
8,CCCNC(=O)N(C)C[C@H]1Oc2cc(C#Cc3ccccn3)ccc2S(=O)(=O)N([C@@H](C)CO)C[C@@H]1C,inactive
9,O=C(C[C@H]1CC[C@H]2[C@@H](COC[C@@H](O)CN2Cc2ccccc2F)O1)N[C@H]1CCN(Cc2ccccc2)C1,inactive
10,C[C@H]1CN([C@@H](C)CO)C(=O)Cc2cc(NC(=O)Nc3ccc4c(c3)OCO4)ccc2O[C@H]1CN(C)C(=O)Nc1ccc(C(F)(F)F)cc1,active
11,NC(=CS(=O)(=O)Cc1ccc(F)cc1)NO,active
12,O=c1cc(Cl)[nH]c(=O)[nH]1,inactive
13,Cc1ccc(S(=O)(=O)Nc2cccc3c2O[C@H](CN(C)Cc2ccc(Oc4ccccc4)cc2)[C@@H](C)CN([C@H](C)CO)C3=O)cc1,inactive
14,C[C@H]1CCCCO[C@H](CN(C)S(=O)(=O)c2ccccc2)[C@@H](C)CN([C@@H](C)CO)C(=O)c2cc(NC(=O)Nc3ccc(F)cc3)ccc2O1,active
15,C[C@@H]1CCCCO[C@H](CN(C)C(=O)C2CCCCC2)[C@@H](C)CN([C@H](C)CO)C(=O)c2cc(NC(=O)NC3CCCCC3)ccc2O1,inactive
16,C[C@H]1CCCCO[C@H](CN(C)Cc2ccccc2)[C@@H](C)CN([C@@H](C)CO)C(=O)c2cc(NC(=O)Nc3ccccc3)ccc2O1,inactive
17,C[C@@H]1CCCCO[C@H](CN(C)Cc2ccc(C(F)(F)F)cc2)[C@@H](C)CN([C@@H](C)CO)C(=O)c2cc(N(C)C)ccc2O1,inactive
18,Cc1noc(C)c1NC(=O)Nc1ccc2c(c1)C(=O)N([C@@H](C)CO)C[C@@H](C)[C@H](CN(C)C(=O)Nc1ccc(F)cc1)OCCCC[C@H](C)O2,inactive

# From the antibiotic and cytotoxicity screens of Wong et al. (2023)
